Screening data (PubChem)
Most compounds without a hit are left out; they make up all but 27% or so of the library.
CYP2C19 activ = activators of human cytochrome P450 2C19; P33261; recombinant CYP2C19, luciferin-H EGE luminescence; hits give high values; 0 = fully inhibited enzyme, 1 = untreated enzyme; activation factor at 5 µM; 96,000 tested, under 10 active;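 active = activation factor of at least 2 at 5 µM in the primary screen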;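 note: 0 = wells with 2.5 mM tranylcypromine and 1 = vehicle-only wells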
CYP2C19 inh = human CYP2C19 inhibition; AID 778; P33261; CYP2C19 Supersomes, luciferin-H EGE luminescence, 30 min; inhibition, % at 5 µM; 96,000 tested, 21% active;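 active = CYP2C19 inhibition above a set limit at 5 µM in the primary screen, cut at about 50% in these data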;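 note: plate controls were negative control wells for no effect and 2.5 mM tranylcypromine positive control for full effect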
CYP2C9 inh = blocks human cytochrome P450 2C9. CYP2C9 Supersomes, luciferin-H conversion, luminescence. inhibition, % at 5 µM. 96,000 tested, 20% active. AID 777;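 active = blocking of liver enzyme CYP2C9 beyond about 50% at 5 µM, limit read from the data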
Cav3 T inh = inhibitors of human Cav3.2 T-type calcium channel. Cav3.2-expressing cells, Fluo-4 calcium fluorescence FDSS; hits give low values. O95180. 100,000 tested, 4% active. AID 449739. B-score at 10 µM;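 active = single-dose well whose peak fluorescence ratio is a statistical outlier from its plate by either plate-standardised score or position-corrected B-score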
CYP2C9 act = activators of human CYP2C9. recombinant CYP2C9, luciferin-H conversion, luminescence; hits give high values; factor 1 = untreated enzyme, 0 = blocked. 96,000 tested, 1.4% active. P11712. activation factor at 5 µM;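 active = activation factor of 2 or more for CYP2C9 at a 5 µM dose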;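 note: 0 = sulfaphenazole-blocked wells and 1 = vehicle-only wells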
* marks the source's active call; other numbers are inactive results; / = not tested or not shown.

SMILES	CYP2C19 activ	CYP2C19 inh	CYP2C9 inh	Cav3 T inh	CYP2C9 act
COCCn1nnnc1C(c1cccs1)N1CCN(c2nc3ccccc3s2)CC1 (centres undefined)	0.2	82.3*	89.2*	-2.4	0.1
O=C(c1ccc(Cl)cc1)C1CCN(C(=O)NC2CCCCC2)CC1	0.1	92.9*	84.7*	-1.11	0.2
COc1ccc(-c2oc(NC(=O)CSc3nncn3C)c(C#N)c2-c2ccc(OC)cc2)cc1	0.6	39.0	58.0*	0.462	0.4
COc1ccc(C(=O)Nc2ccc(OC)c(OC)c2)cc1	0.6	38.5	-41.1	0.216	1.4
CN(c1ccccc1)S(=O)(=O)c1cccc(NC(=O)Cn2cnc3ccccc3c2=O)c1	0.4	62.4*	94.0*	-7.05*	0.1
CCOC(=O)c1cc(-c2ccncc2)nc2c1c(C)nn2C	0	96.2*	50.4*	0.801	0.5
N#CC1=C(N)N(c2ccccc2)C(c2ccco2)C1(C#N)C#N (centres undefined)	0.7	31.4	53.8*	1.31	0.5
CC(=O)Nc1coc2ccc(Br)cc12	1	1.6	10.0	-0.855	0.9
C=CCc1ccc(OCCOCCN(C)C)c(OC)c1	0.9	8.6	4.4	0.903	1
O=C1CCC([N+](=O)[O-])C(c2ccc(Cl)cc2)N1 (centres undefined)	1	-4.7	-5.5	1.19	1.1
COC(=O)c1ccc(C)c(NS(=O)(=O)c2ccc(NC(C)=O)cc2)c1	0.2	76.0*	95.8*	0.22	0
COc1ccccc1C1Nc2cccc3cccc(c23)N1	0.3	70.5*	44.6	-0.989	0.6
Cc1cccc(-c2nc3ccccc3c3nncn23)c1	0.5	53.9*	15.9	0.937	0.8
CCOC(=O)CN(C(=O)CSc1nnc(CNc2ccc(C)cc2C)n1CC)c1ccccc1	0.9	9.0	13.2	/	0.9
CC1=CC(C)(C)N2C(=O)C3(C(C#N)=C(N)OC4=C3C(=O)CC(C)(C)C4)c3c(C)c(C)cc1c32 (centres undefined)	0.9	8.3	8.9	-0.114	0.9
CS(=O)(=O)N(Cc1ccco1)CC(O)Cn1c2ccccc2c2ccccc21 (centres undefined)	0.4	62.9*	59.0*	-3.67	0.4
O=C1C(Cl)=C(N2CCCCC2)C(=O)N1c1ccccc1	0.7	25.1	11.3	0.0335	0.9
COc1ccc(C(=O)/C=C/c2cccs2)c(OC(=O)c2cccc([N+](=O)[O-])c2)c1	0.9	5.6	50.0*	-0.496	0.5
CCO[C@@H]1OC(C(=O)NCc2nc3ccccc3[nH]2)=C[C@H](c2ccc(C(F)(F)F)cc2)[C@H]1CCCO	/	/	/	-1.87	/
Cc1ccc2cc(C#N)c(N3CCCN(C(=O)C4CCCO4)CC3)nc2c1C (centres undefined)	0.1	85.1*	82.2*	-1.98	0.2
O=C(NC(=S)NCCN1CCOCC1)c1ccccc1Cl	0.5	54.5*	-8.0	0.276	1.1
O=C(Nc1cccc(-c2cn3cccnc3n2)c1)c1ccc(Br)o1	1	-2.8	58.4*	-0.017	0.4
CC(C)c1nc(C#N)c(NCCCn2ccnc2)o1	0	100.4*	91.4*	0.049	0.1
CC(=O)c1ccc(N2CCN(C(=O)COc3ccc(F)cc3)CC2)c(F)c1	0.5	53.0*	48.1	0.559	0.5
O=C1C=C(N2CCOCC2)CCC1	/	/	/	-0.977	/
SMILES	CYP2C19 activ	CYP2C19 inh	CYP2C9 inh	Cav3 T inh	CYP2C9 act
CCN(CC(=O)NC(=O)NCc1ccco1)Cc1nc2ccccc2c(=O)[nH]1	0.3	67.8*	45.0	0.223	0.6
O=C(NCCCN1CCc2ccccc2C1)C1CCN(S(=O)(=O)N2CCCC2)CC1	0.9	11.7	9.7	1.19	0.9
COc1ccc(/C=N/NC(=O)c2[nH]ncc2Br)c(OC)c1	0.6	36.3	-104.6	0.362	2*
O=C1C2ON(c3ccccc3)C(c3cccnc3)C2C(=O)N1c1ccc(Cl)c(Cl)c1 (centres undefined)	0.3	67.5*	46.2	-1.42	0.5
Cc1ccc(S(=O)(=O)NC(=O)Nc2cc(C)ccc2F)cc1	0.9	5.6	10.0	-1.67	0.9
O=C(c1ccco1)c1cn(CC(=O)N2CCCc3ccccc32)c2ccccc12	0	98.1*	100.0*	-3.98	0
CCCn1c(SCC(=O)Nc2nnc(-c3ccccc3)s2)nnc1-c1ccccn1	0.3	72.6*	71.4*	-4.03	0.3
